The source made the active and inactive calls.
How the values were obtained:
[1] = optical density shifts of acrAB sulA E. coli – strain DRC41, OD650, 48 h, E. coli filamentation inducer project, primary screen (AID 1152); details: higher = more signal, called active from +8 up or from −8 down;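 also: E. coli MC1000 strain DRC41 lacking acrAB efflux pump and sulA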
[2] = probe aLefty1 binding on compound microarray – biochemical, small-molecule microarray, 635/667 nm fluorescence, primary screen (AID 1153); details: higher = more signal;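 also: score merges spot fluorescence with signal-to-noise ratio from the scanned slide images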
[3] = plasmodial surface anion channel blockers, osmotic lysis – cell-based, P. falciparum Indochina, OD700, 1 h, primary screen (AID 1154); details: P. falciparum Indochina infected RBC osmotic lysis, higher = more signal, called active from +8 up or from −8 down
[4] = plasmodial surface anion channel blockers, osmotic lysis – cell-based, P. falciparum Indochina, OD700, 2 h, primary screen (AID 1155);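 also: lysis reports solute entry through the parasite surface anion channel PSAC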; details: P. falciparum Indochina infected erythrocytes, higher = more signal, called active from +8 up or from −8 down
[5] = changes in parasitized red cell lysis, either direction – P. falciparum Indochina, OD700, 3 h, PSAC antagonist project, primary screen (AID 1156); details: P. falciparum-infected erythrocytes, osmotic lysis, higher = more signal, called active from +8 up or from −8 down
[6] = plasmodial surface anion channel blockers, osmotic lysis – cell-based, P. falciparum Indochina, OD700, 18 h, primary screen (AID 1157); details: P. falciparum Indochina infected erythrocytes, osmotic lysis OD700, 18 h; higher = more signal, called active from +8 up or from −8 down
[7] = S6 kinase pathway phospho-S6 level changes – cell-based, A549, cytoblot, luminescence, serum-stimulated, primary screen (AID 1158); details: 5 h, higher = more signal;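 also: serum-stimulated A549 lung adenocarcinoma cells; signal is phosphorylated S6 detected by cytoblot immunostaining with HRP secondary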
[8] = molecular target: NADPH oxidase 2 (Homo sapiens) (UniProt P04839); experiment: compounds shifting NOX2 Amplex Red fluorescence – cell-based, HEK293-NOX2, PMA-stimulated, NOX inhibitor project, primary screen (AID 1159); details: 45 min, higher = more signal, called active from +8 up or from −8 down; also: test concentration not given here
Sequence of NADPH oxidase 2 (Homo sapiens) (P04839 whole entry, looked up): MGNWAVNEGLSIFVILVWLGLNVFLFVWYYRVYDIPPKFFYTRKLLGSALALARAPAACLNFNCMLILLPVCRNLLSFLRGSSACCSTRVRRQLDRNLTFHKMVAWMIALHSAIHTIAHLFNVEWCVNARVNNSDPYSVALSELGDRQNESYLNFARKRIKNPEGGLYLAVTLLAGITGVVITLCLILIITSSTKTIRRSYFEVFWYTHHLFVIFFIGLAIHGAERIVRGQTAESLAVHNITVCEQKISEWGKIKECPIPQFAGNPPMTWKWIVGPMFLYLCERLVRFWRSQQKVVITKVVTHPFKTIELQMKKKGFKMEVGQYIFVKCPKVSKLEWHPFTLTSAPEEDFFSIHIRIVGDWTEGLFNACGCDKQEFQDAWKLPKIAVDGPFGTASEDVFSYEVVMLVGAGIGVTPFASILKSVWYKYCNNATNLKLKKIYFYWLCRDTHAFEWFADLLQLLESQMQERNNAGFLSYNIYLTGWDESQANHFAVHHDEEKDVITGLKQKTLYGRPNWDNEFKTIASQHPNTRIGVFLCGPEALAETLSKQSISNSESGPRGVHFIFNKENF

[9] = molecular target: NADPH oxidase 4 (Homo sapiens) (UniProt Q9NPH5); experiment: compounds shifting NOX4 Amplex Red fluorescence – cell-based, HEK293-NOX4, tetracycline-induced, NOX inhibitor project, primary screen (AID 1160); details: HEK293-NOX4, Amplex Red H2O2 fluorescence, 45 min; higher = more signal, called active from +8 up or from −8 down
Sequence of NADPH oxidase 4 (Homo sapiens) (Q9NPH5 whole entry, looked up): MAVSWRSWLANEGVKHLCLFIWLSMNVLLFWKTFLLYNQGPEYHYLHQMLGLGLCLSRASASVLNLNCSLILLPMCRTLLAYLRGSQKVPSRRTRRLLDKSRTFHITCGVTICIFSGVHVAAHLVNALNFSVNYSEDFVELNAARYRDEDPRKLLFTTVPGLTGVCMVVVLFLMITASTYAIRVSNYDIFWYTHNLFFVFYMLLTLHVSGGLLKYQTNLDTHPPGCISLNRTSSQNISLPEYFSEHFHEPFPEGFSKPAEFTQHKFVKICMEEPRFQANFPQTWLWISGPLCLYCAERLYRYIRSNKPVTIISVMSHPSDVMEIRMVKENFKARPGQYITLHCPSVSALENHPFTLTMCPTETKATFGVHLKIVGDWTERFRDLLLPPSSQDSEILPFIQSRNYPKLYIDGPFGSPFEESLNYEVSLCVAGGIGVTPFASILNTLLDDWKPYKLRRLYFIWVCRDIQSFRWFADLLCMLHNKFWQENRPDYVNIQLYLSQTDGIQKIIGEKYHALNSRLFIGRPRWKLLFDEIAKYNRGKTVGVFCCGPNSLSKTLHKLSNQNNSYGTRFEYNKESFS

[10] = molecular target: NADPH oxidase 5 (Homo sapiens) (UniProt Q96PH1); experiment: compounds shifting NOX5 Amplex Red fluorescence – cell-based, HEK293-NOX5, NOX inhibitor project, primary screen (AID 1161); details: HEK293-NOX5, ionomycin, 45 min, higher = more signal
Sequence of NADPH oxidase 5 (Homo sapiens) (Q96PH1 whole entry, looked up): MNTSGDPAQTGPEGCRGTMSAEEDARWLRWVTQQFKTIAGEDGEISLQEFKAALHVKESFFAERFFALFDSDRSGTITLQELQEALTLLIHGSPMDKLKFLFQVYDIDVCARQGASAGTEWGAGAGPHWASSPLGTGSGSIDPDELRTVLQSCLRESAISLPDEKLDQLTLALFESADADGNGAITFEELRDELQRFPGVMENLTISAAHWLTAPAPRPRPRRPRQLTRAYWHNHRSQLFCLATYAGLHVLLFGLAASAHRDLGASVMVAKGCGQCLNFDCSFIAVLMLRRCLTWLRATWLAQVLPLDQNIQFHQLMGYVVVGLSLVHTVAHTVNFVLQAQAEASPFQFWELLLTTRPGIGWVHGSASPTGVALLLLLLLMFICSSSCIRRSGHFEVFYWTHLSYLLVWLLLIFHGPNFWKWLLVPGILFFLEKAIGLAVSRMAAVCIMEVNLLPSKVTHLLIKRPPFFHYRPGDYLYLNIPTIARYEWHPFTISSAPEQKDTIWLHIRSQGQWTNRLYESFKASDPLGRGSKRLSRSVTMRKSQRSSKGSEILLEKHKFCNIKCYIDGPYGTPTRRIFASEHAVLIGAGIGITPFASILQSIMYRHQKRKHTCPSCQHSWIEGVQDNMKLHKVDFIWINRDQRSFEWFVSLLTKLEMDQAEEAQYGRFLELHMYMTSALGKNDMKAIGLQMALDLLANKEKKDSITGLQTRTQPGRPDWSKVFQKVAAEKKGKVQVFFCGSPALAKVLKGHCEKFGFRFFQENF

[11] = compound effects on lung adenocarcinoma cell viability – A549, calcein-AM fluorescence, 48 h, basal, profiling panel (AID 1162); details: higher = more signal; also: test concentration not given here
[12] = compound effects on differentiated 3T3-L1 adipocyte viability – cell-based, 3T3-L1 adipocytes, calcein-AM fluorescence, 48 h, basal, profiling panel (AID 1163); details: 3T3-L1 adipocytes viability, higher = more signal; also: test concentration not given here
[13] = compound effects on hepatocellular carcinoma cell viability – HepG2, calcein-AM fluorescence, 48 h, basal, profiling panel (AID 1164); details: higher = more signal; also: test concentration not given here
[14] = compound effects on multiple myeloma cell viability – MM1S, calcein-AM fluorescence, 48 h, basal, profiling panel (AID 1165); details: higher = more signal;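 also: viability of MM1S multiple myeloma cells under basal unstimulated conditions; test concentration not given here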
[15] = calcein-AM signal in unstimulated myeloma cells – cell-based, calcein-AM fluorescence, 48 h, PK04 Diversity Set, profiling panel (AID 1166); details: RPMI8226 myeloma viability, higher = more signal;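 also: cells grown under basal conditions without added stimulus; test concentration not given here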
[16] = JC-1 mitochondrial signal, unstimulated HepG2 cells – cell-based, JC-1 fluorescence, 24 h, 100 nL compound, profiling panel (AID 1167); details: HepG2 mitochondrial potential, higher = more signal; also: test concentration not given here
[17] = JC-1 mitochondrial signal, unstimulated adipocytes – cell-based, JC-1 fluorescence, 3T3-L1 adipocytes, 24 h, 100 nL compound, profiling panel (AID 1168); details: JC-1 mitochondrial fluorescence, higher = more signal, called active from +8 up or from −8 down; also: test concentration not given here
[18] = JC-1 mitochondrial signal, unstimulated myeloma cells – cell-based, JC-1 fluorescence, RPMI8226, 24 h, 100 nL compound, profiling panel (AID 1169); details: JC-1 mitochondrial potential fluorescence, higher = more signal; also: test concentration not given here
[19] = JC-1 mitochondrial signal, unstimulated MM1S myeloma – cell-based, JC-1 fluorescence, 24 h, 100 nL compound, profiling panel (AID 1170); details: MM1S mitochondrial potential, higher = more signal; also: test concentration not given here
[20] = resazurin metabolic signal in A549 cells – cell-based, resazurin fluorescence, 24 h, PK04 Diversity Set, profiling panel (AID 1171); details: A549 viability, higher = more signal, called active from +8 up or from −8 down; also: test concentration not given here

SMILES	z-score [1]	composite z-score [2]	z-score [3]	z-score [4]	z-score [5]	z-score [6]	z-score [7]	z-score [8]	z-score [9]	z-score [10]	z-score [11]	z-score [12]	z-score [13]	z-score [14]	z-score [15]	z-score [16]	z-score [17]	z-score [18]	z-score [19]	z-score [20]
COCCOC(=O)N1C(=O)[C@@]2(c3cc(C#CCC(C(=O)OC)C(=O)OC)ccc31)[C@H](C(=O)N1CCCCCCC1)[C@H]1C(=O)O[C@H](c3ccccc3)[C@H](c3ccccc3)N1[C@@H]2c1ccccc1OCCO	0.822 (inactive)	2.72	2.04 (inactive)	-0.228 (inactive)	0.489 (inactive)	-1.21 (inactive)	2.14	-0.817 (inactive)	-0.194 (inactive)	-1.87	-0.143	1.83	0.0429	-0.284	-1.56	-0.747	2.14 (inactive)	-0.124	-0.892	0.822 (inactive)
CCOC(=O)C[C@H]1[C@H](OC(=O)Cc2ccc3c(c2)OCO3)[C@@H](NC(=O)c2ccccc2)c2cc(OCCCO)ccc2N1C(=O)Cc1ccc(OC)cc1	1.57 (inactive)	-0.31	9.58 (active)	0.828 (inactive)	-0.288 (inactive)	-0.129 (inactive)	2.91	-0.986 (inactive)	0.205 (inactive)	-1.1	3.09	1.19	1.01	0.856	0.434	1.53	-0.947 (inactive)	0.133	-0.851	0.0119 (inactive)
CC(C)C[C@@H]1NC(=O)[C@@]23C(=O)N[C@@H](Cc4ccccc4)C2[C@H](C)[C@@]2(C)O[C@H]2C3/C=C/C/C=C\CNC(=O)[C@@H](CC(C)C)NC1=O (stereo not given in full)	-0.664 (inactive)	0.0774	1.44 (inactive)	-0.172 (inactive)	0.0094 (inactive)	-0.0134 (inactive)	0.0885	0.063 (inactive)	0.41 (inactive)	-3.22	0.939	0.703	-0.293	-0.549	-0.361	-0.046	-0.618 (inactive)	-0.955	1.28	1.31 (inactive)
Cc1c(NC(=O)/C(C#N)=C/c2ccc(Cl)cc2)c(=O)n(-c2ccccc2)n1C	0.764 (inactive)	0.0042	6.41 (inactive)	-0.238 (inactive)	-0.597 (inactive)	-1.44 (inactive)	0.776	-2.29 (inactive)	-0.376 (inactive)	1.22	1.48	0.22	0.115	0.69	-2.03	0.497	0.585 (inactive)	-0.0999	-0.512	-0.354 (inactive)
COCCOC(=O)N1C(=O)[C@@]2(c3cc(C#CC4(O)CCCCCC4)ccc31)[C@H](c1ccc(OCCO)cc1)N1[C@H](c3ccccc3)[C@H](c3ccccc3)OC(=O)[C@H]1[C@@H]2C(=O)N1CCCCCCC1	0.148 (inactive)	2.52	2.18 (inactive)	2.02 (inactive)	0.736 (inactive)	1.02 (inactive)	0.49	0.707 (inactive)	-1.45 (inactive)	0.0377	-0.359	2.14	0.292	-0.834	-1.78	-1.1	-2.25 (inactive)	-0.468	-1.08	-0.557 (inactive)
CC(C)C(=C=CC[C@@H](O)c1ccccc1OCCO)C[C@@H](O)c1cc(Cl)cc(Cl)c1O	-0.701 (inactive)	0.0004	22.2 (active)	5.74 (inactive)	-0.0473 (inactive)	1.56 (inactive)	-0.844	-1.79 (inactive)	-1.46 (inactive)	-1.8	-0.551	0.493	-1.07	-3.43	-3.96	-2.61	-0.00407 (inactive)	-0.847	-1.31	0.0062 (inactive)
Cc1ccc(S[C@]2(C(=O)NCCCN(C)C)CC(=O)N(Cc3ccccc3Cl)[C@@H]2c2ccc(CO)cc2I)cc1	1.02 (inactive)	-0.0573	4.18 (inactive)	0.987 (inactive)	0.524 (inactive)	0.498 (inactive)	-0.344	0.255 (inactive)	-1.15 (inactive)	1.78	0.171	0.908	-0.696	-2.41	-3.15	1.25	0.722 (inactive)	-0.351	-0.984	0.515 (inactive)
COc1cc2c(cc1O)C(c1ccc(CN3CCCC3)cc1)N(Cc1ccc([N+](=O)[O-])o1)CC2 (stereo not given)	-0.715 (inactive)	-0.257	23.1 (active)	7.28 (inactive)	-0.176 (inactive)	0.818 (inactive)	-0.683	-3.89 (inactive)	-2.56 (inactive)	-3.64	-0.731	0.0389	0.0023	0.279	-0.0679	-2.18	-2.19 (inactive)	0.733	-0.307	-0.679 (inactive)
COc1cc2c(cc1O)C(C1CC1)N(Cc1ccc([N+](=O)[O-])o1)CC2 (stereo not given)	-1.03 (inactive)	0.0446	23.7 (active)	6.01 (inactive)	0.359 (inactive)	0.892 (inactive)	0.106	-4.17 (inactive)	-2.46 (inactive)	-3.45	-0.37	0.393	-0.181	-0.201	0.741	-1.57	-0.0836 (inactive)	-0.748	0.0309	0.533 (inactive)
